Experimental data from PubChem BioAssay (NCATS).
“And” between values parts separate entries of the source, which are not always exact repeats. Identical values can stand only once. Results filed as inconclusive are left out. A structure can be active in one record and inactive in another. The source made the active and inactive calls. Calls come from the whole dose curve; as a rule, active = well fitted curve in the direction sought with a large enough effect; inconclusive = small, poorly fitted or top-dose-only effect, or another doubt; inactive = no such curve, though single readings can be large; an effect the other way counts as inactive or inconclusive.

Experiments:
[1] = P-glycoprotein substrates identified in KB-3-1 adenocarcinoma cell line, qHTS therapeutic library screen (AID 1346986); conditions: KB-3-1 parental cells viability, CellTiter-Glo, 72 h; series mostly up to 44.5 µM; note: nearly all actives have a fitted effect of over 60% in size;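 note: potency is for cytotoxicity meaning loss of cell viability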
In short: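 Using luminescence to quantify ATP, parental and P-gp-overexpressing KB cells were compared after 72 h compound titration. KB-8-5-11 was also run with the P-gp inhibitor tariquidar.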

[2] = P-glycoprotein substrates identified in KB-8-5-11 adenocarcinoma cell line, qHTS therapeutic library screen (AID 1346987); conditions: KB-8-5-11 (P-gp overexpressing) viability, CellTiter-Glo, 72 h; series mostly up to 44.5 µM; note: nearly all actives have a fitted effect of over 65% in size; for activity change, negative = cytotoxicity: % is set by controls: 0 for no effect and ±100 for the full control effect
In short: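 Human cervical adenocarcinoma KB-8-5-11 cells, selected in colchicine to over-express P-gp and assayed without it, were exposed for 72 h to titrated compounds. An ATP-based luminescent viability signal gave AC50.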

[3] = tested on: Zika virus NS2B-NS3 protease (unlinked complex); experiment: Primary screen GU Rhodamine qHTS for Zika virus inhibitors: Unlinked NS2B-NS3 protease assay (AID 1347159); conditions: Recombinant ZIKV NS2B-NS3 protease, Rhodamine110 substrate fluorescence; series mostly up to 107 µM; note: nearly all actives have a fitted effect of over 60% in size
In short: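 Unlinked NS2B/NS3, 25 nM; Rhod110 peptide, 1.5 microM; compounds, up to 114 microM. Reaction run 15 min at RT in 10 mM Tris-HCl pH 8.0, 0.01% Tween 20; kinetic fluorescence change fitted with a 4-parameter Hill model.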

[4] = tested on: Zika virus NS2B-NS3 protease (linked construct); experiment: Primary screen NINDS Rhodamine qHTS for Zika virus inhibitors (AID 1347160); conditions: purified NS2B-NS3 protease, Rhodamine110 substrate fluorescence; series mostly up to 33.1 µM; note: nearly all actives have a fitted effect of over 55% in size
In short: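 Single-chain NS2B-NS3 protease, 25 nM, pH 8.0; compounds preincubated 15 min. Activity: Rhodamine110 release from 1.5 microM substrate over 15 min, room temperature, data fitted to 4-parameter Hill.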
Potency is the fitted concentration of half-maximal effect.

Cc1cn(-c2cc(NC(=O)c3ccc(C)c(Nc4nccc(-c5cnccn5)n4)c3)cc(C(F)(F)F)c2)cn1
inactive: Potency [1] | Potency [2] | Potency [3] | Potency [4]

O=C(O)CC1CCC(c2ccc(NC(=O)c3nnc(Nc4ccc(F)c(F)c4)o3)cc2)CC1 (stereo not drawn)
active: Potency [3] 14.1 µM | Potency [4] 14.1 µM
inactive: Potency [1] | Potency [2]

CC1OC(OC2CCC3(C)C(CCC4(C)C3C=CC35OCC6(CCC(C)(C)CC63)CCC45C)C2(C)CO)C(OC2OC(CO)C(O)C(O)C2O)C(O)C1OC1OC(CO)C(O)C(O)C1O (stereo not drawn)
inactive: outcome [1] inactive [at 9.29 µM] | activity change, negative = cytotoxicity [2] 2.86% [at 9.29 µM] | Potency [3] | Potency [4]

CC(=O)OCC1=C[C@@H]2OC(=O)C3=CO[C@@H](O[C@@H]4O[C@H](CO)[C@@H](O)[C@H](O)[C@H]4O)[C@H]1[C@@H]32
inactive: Potency [1] | Potency [2] | Potency [3] | Potency [4]

C=C1CCC2[C@](C)(CCC[C@]2(C)C(=O)O)[C@H]1CC/C(C)=C/C(=O)OC (stereo partly drawn)
active: Potency [3] 12.6 µM
inactive: Potency [1] | Potency [2] | Potency [4]

O=C(OCC1=CC(Cl)C(O)C(OC(=O)c2ccccc2)C1O)c1ccccc1 (stereo not drawn)
inactive: Potency [1] | Potency [2] | Potency [3] | Potency [4]

CC1(C)CC2C(O)C3=C(CC(C)(O)C2C1)C(=O)OC3 (stereo not drawn)
inactive: Potency [1] | Potency [2] | Potency [3] | Potency [4]

CC/C=C\[C@H](O)[C@H](O)C1=C(C)C(=O)[C@]2(O1)C(=O)N[C@@](O)(C(=O)c1ccccc1)[C@@H]2O
inactive: Potency [1] | Potency [2] | Potency [3] | Potency [4]

CC(=O)NC(Cc1c[nH]c2ccccc(=O)c12)C(=O)O (stereo not drawn)
active: Potency [3] 22.4 µM | Potency [4] 15.8 µM
inactive: Potency [1] | Potency [2]

Cc1ccc(-n2nc(C(C)(C)C)cc2NC(=O)Nc2cc(COc3cccnc3)[nH]n2)cc1
inactive: Potency [1] | Potency [2] | Potency [3] | Potency [4]

CC1=COC(OC2OC(CO)C(O)C(O)C2O)C2C(CO)CC(OC(=O)/C=C/c3ccc(O)cc3)C12 (stereo not drawn)
inactive: Potency [1] | Potency [2] | Potency [3] | Potency [4]

C=C[C@H]1[C@H](O[C@@H]2O[C@H](CO)[C@@H](O)[C@H](O)[C@H]2O)OC=C(C(=O)OC)[C@H]1CC=O
inactive: Potency [1] | Potency [2] | Potency [3] | Potency [4]

N#CC1C(=O)N=C(c2cc(Cl)ccc2O)C=C1c1cc(OCc2ccccc2)cc(OCc2ccccc2)c1 (stereo not drawn)
inactive: Potency [1] | Potency [2] | Potency [3] | Potency [4]

CC(=C\C(C)O)/C=C(\C)C(=O)CC1CC(CC(N)=O)CC(=O)O1 (stereo not drawn)
inactive: Potency [1] | Potency [2] | Potency [3] | Potency [4]

C/C=C(\C)C(=O)OC[C@H]1O[C@H](O[C@H]2O[C@H](CO)[C@@H](O)[C@H](O)[C@H]2O[C@@H]2O[C@H](CO)[C@@H](O)[C@H](O)[C@H]2O)[C@H](O[C@@H]2O[C@H](CO)[C@@H](O)[C@H](O)[C@H]2O)[C@@H](O)[C@@H]1O
inactive: Potency [1] | Potency [2] | Potency [3] | Potency [4]

COC1OC(=O)C2=C1C1(C)CCCC(C)(C)C1CC2O (stereo not drawn)
inactive: Potency [1] | Potency [2] | Potency [3] | Potency [4]

C=C(CO)C(=O)O[C@H]1C[C@@]23O[C@@H]2CC/C(=C/[C@H]2OC(=O)C(=C)[C@H]12)CO[C@H]3O
inactive: Potency [1] | Potency [2] | Potency [3] | Potency [4]

C[C@H]1CC[C@@]2(OC1)O[C@H]1CC3C4CC[C@H]5C[C@@H](O[C@@H]6O[C@H](CO)[C@H](O[C@@H]7O[C@H](CO)[C@@H](O)[C@H](O[C@@H]8OC[C@@H](O)[C@H](O)[C@H]8O)[C@H]7O[C@@H]7O[C@H](CO)[C@@H](O)[C@H](O)[C@H]7O)[C@H](O)[C@H]6O)[C@H](O)C[C@]5(C)C4=CC(=O)[C@]3(C)[C@H]1[C@@H]2C (stereo partly drawn)
inactive: outcome [1] inactive [at 9.29 µM] | activity change, negative = cytotoxicity [2] 4.95% [at 9.29 µM] | Potency [3] | Potency [4]

CC(CCc1ccc(O)cc1)O[C@@H]1O[C@H](CO[C@@H]2OC(CO)[C@H](O)[C@H]2O)[C@@H](O)[C@H](O)[C@H]1O (stereo partly drawn)
inactive: Potency [1] | Potency [2] | Potency [3] | Potency [4]

Cc1c(O)cc2c(c1O)COC1(O)CCCOC21 (stereo not drawn)
inactive: Potency [1] | Potency [2] | Potency [3] | Potency [4]

Cc1c(F)cc(C(=O)NC2CC2)cc1-c1ccc(C(=O)NCC(C)(C)C)cn1
inactive and 1.03 µM (active): Potency [2]
inactive: Potency [3] | Potency [4]
active: Potency [1] 0.92 µM

C=C1CC23CC1CCC2C12OC(=O)C(C)(C(O)C(O)C1O)C2C3C(=O)O (stereo not drawn)
inactive: Potency [1] | Potency [2] | Potency [3] | Potency [4]
